# Values joined by “and” are separate entries in the source; they are usually repeats but may differ in a detail not shown here. Identical values can stand only once.
# What was measured:
# Conditions in all cases: Compound concentration 20.0 uM, Protein concentration 2.0 uM, Result type QC Liability
# [1] = target: Tyrosine-protein kinase ABL1 (Homo sapiens) (UniProt P00519)
# [2] = target: Cyclin-dependent kinase 2 (Homo sapiens) (UniProt P24941)
# [3] = target: Casein kinase I isoform delta (Homo sapiens) (UniProt P48730)
# Chain of Casein kinase I isoform delta (Homo sapiens) (P48730 whole entry, looked up, canonical isoform): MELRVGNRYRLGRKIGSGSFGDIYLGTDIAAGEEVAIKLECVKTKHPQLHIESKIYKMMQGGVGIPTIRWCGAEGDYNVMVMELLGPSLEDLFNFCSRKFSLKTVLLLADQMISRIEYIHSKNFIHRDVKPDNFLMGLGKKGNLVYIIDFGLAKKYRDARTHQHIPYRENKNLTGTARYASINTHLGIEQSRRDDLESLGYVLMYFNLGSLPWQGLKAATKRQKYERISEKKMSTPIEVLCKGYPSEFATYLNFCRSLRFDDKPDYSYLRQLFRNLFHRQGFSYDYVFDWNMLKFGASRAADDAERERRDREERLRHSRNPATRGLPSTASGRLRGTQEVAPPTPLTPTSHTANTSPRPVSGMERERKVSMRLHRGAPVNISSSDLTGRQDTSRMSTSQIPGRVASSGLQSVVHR
# [4] = target: Glycogen synthase kinase-3 beta (Homo sapiens) (UniProt P49841)
# Chain of Glycogen synthase kinase-3 beta (Homo sapiens) (P49841 whole entry, looked up): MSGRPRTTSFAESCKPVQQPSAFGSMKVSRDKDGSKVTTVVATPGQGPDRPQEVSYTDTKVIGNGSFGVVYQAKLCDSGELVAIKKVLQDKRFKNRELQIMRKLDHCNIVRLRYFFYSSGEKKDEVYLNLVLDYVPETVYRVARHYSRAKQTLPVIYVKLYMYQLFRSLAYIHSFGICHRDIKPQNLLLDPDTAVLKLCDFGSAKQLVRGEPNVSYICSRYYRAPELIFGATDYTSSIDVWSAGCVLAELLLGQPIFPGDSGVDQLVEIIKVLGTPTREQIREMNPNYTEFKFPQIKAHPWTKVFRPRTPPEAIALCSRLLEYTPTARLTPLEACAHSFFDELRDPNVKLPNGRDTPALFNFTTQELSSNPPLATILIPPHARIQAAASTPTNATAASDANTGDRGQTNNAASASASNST
# [5] = target: Mitogen-activated protein kinase 1 (Homo sapiens) (UniProt P28482)
# Chain of Mitogen-activated protein kinase 1 (Homo sapiens) (P28482 whole entry): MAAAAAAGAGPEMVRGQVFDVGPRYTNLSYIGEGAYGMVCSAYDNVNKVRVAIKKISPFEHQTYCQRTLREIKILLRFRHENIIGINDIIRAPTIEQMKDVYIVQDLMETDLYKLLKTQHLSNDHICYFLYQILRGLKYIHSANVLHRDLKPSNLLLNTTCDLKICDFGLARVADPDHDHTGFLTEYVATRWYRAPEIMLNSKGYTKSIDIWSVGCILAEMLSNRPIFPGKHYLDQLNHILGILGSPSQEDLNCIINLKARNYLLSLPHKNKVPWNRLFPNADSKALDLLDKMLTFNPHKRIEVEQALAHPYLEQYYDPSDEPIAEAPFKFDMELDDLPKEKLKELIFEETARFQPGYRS
# [6] = target: T1, Aurora kinase A (Homo sapiens) (UniProt O14965)
# T1 sequence (whole entry): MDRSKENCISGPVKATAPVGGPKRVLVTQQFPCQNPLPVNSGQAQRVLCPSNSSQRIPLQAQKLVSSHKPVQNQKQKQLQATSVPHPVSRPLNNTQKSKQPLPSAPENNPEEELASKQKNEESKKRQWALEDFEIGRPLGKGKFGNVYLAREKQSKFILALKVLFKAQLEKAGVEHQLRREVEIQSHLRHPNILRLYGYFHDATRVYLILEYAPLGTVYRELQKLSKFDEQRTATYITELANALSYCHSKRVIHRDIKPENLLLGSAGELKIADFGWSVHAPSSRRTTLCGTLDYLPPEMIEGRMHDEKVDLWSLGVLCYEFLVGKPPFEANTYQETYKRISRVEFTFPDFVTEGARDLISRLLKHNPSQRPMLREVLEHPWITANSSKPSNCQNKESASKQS
# Chain of Tyrosine-protein kinase ABL1 (Homo sapiens) (P00519 whole entry): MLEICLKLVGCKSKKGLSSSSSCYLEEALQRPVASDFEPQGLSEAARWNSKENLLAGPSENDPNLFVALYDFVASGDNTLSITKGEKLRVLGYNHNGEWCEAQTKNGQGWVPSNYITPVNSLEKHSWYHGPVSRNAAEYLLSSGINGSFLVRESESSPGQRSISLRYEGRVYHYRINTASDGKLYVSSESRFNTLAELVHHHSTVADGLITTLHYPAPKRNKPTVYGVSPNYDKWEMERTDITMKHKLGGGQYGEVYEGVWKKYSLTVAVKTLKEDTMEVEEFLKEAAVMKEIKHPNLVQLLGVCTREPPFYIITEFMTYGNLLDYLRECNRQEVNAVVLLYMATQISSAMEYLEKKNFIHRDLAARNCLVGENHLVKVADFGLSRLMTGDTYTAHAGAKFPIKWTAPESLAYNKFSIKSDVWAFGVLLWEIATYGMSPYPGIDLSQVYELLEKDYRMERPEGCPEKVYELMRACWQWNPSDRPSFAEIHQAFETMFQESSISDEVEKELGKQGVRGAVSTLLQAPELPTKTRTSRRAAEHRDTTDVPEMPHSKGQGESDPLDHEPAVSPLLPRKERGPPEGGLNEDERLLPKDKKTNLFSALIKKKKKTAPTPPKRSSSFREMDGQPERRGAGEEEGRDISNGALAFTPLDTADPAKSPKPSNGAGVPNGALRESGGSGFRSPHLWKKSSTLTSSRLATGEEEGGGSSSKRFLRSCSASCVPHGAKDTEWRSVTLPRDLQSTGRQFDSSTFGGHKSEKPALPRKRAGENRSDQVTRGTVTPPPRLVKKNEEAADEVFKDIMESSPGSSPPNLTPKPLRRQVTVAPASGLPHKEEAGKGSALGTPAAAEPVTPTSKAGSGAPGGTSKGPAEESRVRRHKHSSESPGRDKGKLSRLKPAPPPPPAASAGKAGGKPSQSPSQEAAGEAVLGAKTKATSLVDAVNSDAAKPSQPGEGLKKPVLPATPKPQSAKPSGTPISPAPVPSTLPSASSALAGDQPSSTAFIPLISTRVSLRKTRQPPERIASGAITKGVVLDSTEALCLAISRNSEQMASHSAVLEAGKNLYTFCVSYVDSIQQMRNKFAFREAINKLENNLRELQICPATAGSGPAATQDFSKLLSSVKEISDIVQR
SMILES,ΔTm [1],ΔTm [2],ΔTm [3],ΔTm [4],ΔTm [5],ΔTm [6]
N=C(N)NCCC[C@H](NC(=O)CC1(CC(=O)N2CCN(C3c4ccccc4NC(=O)c4ccccc43)CC2)CCCC1)C(=O)NCCn1c(=O)n(-c2ccccc2)n(-c2ccccc2)c1=O (stereo partly drawn),-2.29 °C,-1.3 °C,-0.34 °C,-1.99 °C,-0.45 °C,-0.47 °C
CC(=O)Nc1cccc(-n2c(=O)n(C3CC3)c(=O)c3c(Nc4ccc(I)cc4F)n(C)c(=O)c(C)c32)c1,-0.1 °C,0.48 °C,0.23 °C,-0.51 °C,0.29 °C,-0.21 °C
C[C@@H](Oc1cc(-n2cnc3ccc(OC4CCN(C)CC4)cc32)sc1C(N)=O)c1ccccc1Cl,1.32 °C,-0.97 °C,0.23 °C,1.25 °C,0.3 °C,0.44 °C
CCCCNc1ncc2c(-c3ccc(CN4CCN(C)CC4)cc3)cn([C@H]3CC[C@H](O)CC3)c2n1,11.7 °C,5.95 °C,2.72 °C,4.8 °C,0.43 °C,13.5 °C
O=C(Nc1ccc(N2CCC(C(=O)N3CCOCC3)CC2)cc1)c1cnc(Oc2ccccc2)nc1,0.2 °C,0.87 °C,0.06 °C,-0.13 °C,0.13 °C,-0.24 °C
CC(C)(O)c1cn(-c2ccc(-c3cccc(S(C)(=O)=O)c3)cc2)c(C(C)(C)c2ccccc2Cl)n1,-1.7 °C,0.08 °C,-0.27 °C,-0.99 °C,0.15 °C,-3.66 °C
CN1CCC(F)(Cn2cnc(-c3ccc(F)cn3)c2-c2ccnc3[nH]ccc23)CC1,0.05 °C,0.48 °C,8.14 °C,-0.54 °C,0.37 °C,-0.98 °C
CC[C@H](Nc1c(C#N)c(-c2ccc(-c3cccc(C)c3F)cc2)nc2cnccc12)C(=O)O,1.4 °C,-0.67 °C,-0.79 °C,-0.59 °C,-0.11 °C,2.03 °C
CC(C)(C)C(=O)NCc1ccc(Cl)c(C(=O)Nc2ncc[nH]2)c1,0.08 °C,0.44 °C,-0.14 °C,0.45 °C,-0.01 °C,-0.18 °C
Cc1cc(-c2cc3ncccc3c(OC[C@H]3CCCNC3)n2)ccc1N(C)C,5.72 °C,0.38 °C,2.65 °C,1.68 °C,0.09 °C,7.37 °C
Cc1csc(S(=O)(=O)N(CC(C)C)c2cc3c(cc2OCc2ccc(C(=O)O)cc2)CCC3)n1,0.11 °C,-0.15 °C,-0.34 °C,0 °C,-0.27 °C,-0.4 °C
Cc1nsc(Nc2cnc(C(F)(F)F)cn2)c1C(=O)Nc1ccc(O[C@H]2CCCN(CC(F)(F)F)C2)nc1,0.72 °C,1.68 °C,0 °C,-3.09 °C,0 °C,2.24 °C
CN(C)[C@H]1CCN(c2cc(C(F)(F)F)c(C#N)c(Nc3cccc(CCC(=O)O)c3)n2)C1,-0.06 °C,0.28 °C,0.14 °C,0.08 °C,0.58 °C,0.51 °C
CCNC(=O)c1ccc2c(c1)NC(=O)/C2=C(\Nc1ccc(CN(C)C)cc1)c1ccccc1,3.61 °C and 1.55 °C,0.83 °C and 0.42 °C,0.37 °C and -0.02 °C,0.19 °C and -0.61 °C,0.2 °C and 0.17 °C,1.4 °C and 0 °C
Cc1nc2c(cc1F)c(-c1nnc3c(n1)NC(=O)C3(C)C)nn2Cc1cccc(F)c1F,0.8 °C,0.74 °C,0.12 °C,-0.14 °C,0.44 °C,-0.06 °C
CN[C@@H]1CC[C@@H](c2ccc(Cl)c(Cl)c2)c2ccccc21,-0.02 °C,0.01 °C,0.01 °C,-0.7 °C,0 °C,-0.47 °C
CCN(CC)C(=O)C1CN2CCc3cc(OC)c(OC)cc3C2CC1OC(C)=O (stereo not drawn),-0.43 °C,0.69 °C,-0.03 °C,-1.02 °C,0.11 °C,-0.04 °C
Cc1cc(-c2nc(-c3ccc(OC(F)(F)F)cc3)no2)nn1Cc1ccnc(N2CCN(C3CC3)CC2)c1,0.32 °C,0.39 °C,-1.88 °C,-5.07 °C,0.34 °C,-3.42 °C
C[C@@H](COCCC(=O)N1CCN(c2ncc(C(F)(F)F)cn2)CC1)Nc1cn[nH]c(=O)c1C(F)(F)F,0.32 °C,0.9 °C,-0.05 °C,-0.82 °C,0.42 °C,-0.45 °C
Cc1nc2cccnc2n2c(-c3cc([C@@]4(O)CCCOC4)ccc3Cl)nnc12,-0.53 °C,0.88 °C,0.26 °C,-0.63 °C,0 °C,-0.06 °C
C[S+]([O-])c1ccc(-c2nc(-c3cccc(I)c3)c(-c3ccncc3)[nH]2)cc1 (stereo not drawn),0.33 °C,-0.2 °C,2.61 °C,5.08 °C,-1.08 °C,-1.53 °C
CC1(C)Oc2ncnc(N)c2N=C1c1ccc([C@H]2CC[C@H](CC(=O)O)CC2)cc1,0.89 °C,0.57 °C,-0.19 °C,0.61 °C,0.18 °C,0.25 °C
Nc1ncnc2[nH]c(-c3ccccc3)nc12,3.48 °C,0.92 °C,0.73 °C,1.04 °C,0.38 °C,0.6 °C
